Laboratory results taken from PubChem BioAssay (NCI).
This is part of a sample that, as a whole, favours compounds with a hit. Of some 83,000 tested, about 20% had one in any assay.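 Treatment: one concentration, 48 hours, 96-well format. Scoring: percent growth, with anything below 10 considered active.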

Key:
Assay in all cases: NCI-60 one-dose screen, 48 h (100 = growth as untreated, 0 = no growth, -100 = all killed)
Conditions in all cases: 10 µM unless noted
NCI-H23 lung = tested on: NCI-H23 lung
NCI-H226 lung = tested on: NCI-H226 lung
NCI-H322M lung = tested on: NCI-H322M lung
HOP-62 NSCLC = tested on: HOP-62 NSCLC
NCI-H460 lung = tested on: NCI-H460 lung
HOP-92 NSCLC = tested on: HOP-92 NSCLC
NCI-H522 lung = tested on: NCI-H522 lung
A549/ATCC NSCLC = tested on: A549/ATCC NSCLC
786-0 renal = tested on: 786-0 renal
COLO 205 colon = tested on: COLO 205 colon
DU-145 prostate = tested on: DU-145 prostate
MALME-3M melanoma = tested on: MALME-3M melanoma
MDA-MB-231 breast = tested on: MDA-MB-231 breast
RXF 393 renal = tested on: RXF 393 renal
SF-268 CNS = tested on: SF-268 CNS
SF-295 CNS = tested on: SF-295 CNS
SF-539 CNS = tested on: SF-539 CNS
UACC-257 melanoma = tested on: UACC-257 melanoma
K-562 leukemia = tested on: K-562 leukemia

Measured: growth

CC(=O)NCC(=O)Nc1ccc(-c2nnc3ccccn23)nc1.CC(=O)NCC(=O)Nc1ccc(-c2nnc3ccccn23)nc1.[Pt+2]
inactive: NCI-H23 lung 99.4% | NCI-H226 lung 110% | NCI-H322M lung 112% | HOP-62 NSCLC 101% | NCI-H460 lung 99.6% | HOP-92 NSCLC 119% | NCI-H522 lung 83.6% | A549/ATCC NSCLC 85% | 786-0 renal 107% | COLO 205 colon 111% | DU-145 prostate 109% | MALME-3M melanoma 105% | MDA-MB-231 breast 104% | RXF 393 renal 117% | SF-268 CNS 109% | SF-295 CNS 117% | SF-539 CNS 110% | UACC-257 melanoma 78.7%

O=c1[nH]c(NCc2nnnn2-c2ccc(Br)cc2)nc2sc3c(c12)CCCC3
inactive: NCI-H23 lung 97.6% | NCI-H226 lung 94.3% | NCI-H322M lung 91.1% | HOP-62 NSCLC 94.1% | NCI-H460 lung 100% | HOP-92 NSCLC 94.5% | NCI-H522 lung 72.2% | A549/ATCC NSCLC 77.4% | 786-0 renal 88% | COLO 205 colon 97.9% | DU-145 prostate 106% | MALME-3M melanoma 112% | MDA-MB-231 breast 92.4% | RXF 393 renal 103% | SF-268 CNS 98.7% | SF-295 CNS 92.1% | SF-539 CNS 95.9% | UACC-257 melanoma 96%

C[C@@H]1CC[C@@H]2[C@@H]1[C@H](OC(=O)/C=C/c1ccccc1)[C@]1(C3CCCCC3)C[C@@H](NC(=O)CO)[C@@]2(C)O1
inactive: NCI-H23 lung 95.8% | NCI-H226 lung 102% | NCI-H322M lung 92.9% | HOP-62 NSCLC 112% | NCI-H460 lung 94.5% | HOP-92 NSCLC 94.4% | NCI-H522 lung 71.9% | A549/ATCC NSCLC 101% | 786-0 renal 96.4% | COLO 205 colon 109% | DU-145 prostate 107% | MALME-3M melanoma 99.2% | MDA-MB-231 breast 102% | RXF 393 renal 53.2% | SF-268 CNS 97.4% | SF-295 CNS 112% | SF-539 CNS 100% | UACC-257 melanoma 110%

C[C@@H]1CC[C@@H]2[C@@H]1[C@H](OC(=O)/C=C/c1ccccc1)[C@]1(CCCOCCOCCOCCOC(=O)CCCC[C@@H]3SC[C@@H]4NC(=O)N[C@@H]43)C[C@@H](OC(=O)CO)[C@@]2(C)O1
inactive: NCI-H23 lung 102% | NCI-H226 lung 105% | NCI-H322M lung 92.6% | HOP-62 NSCLC 99.3% | NCI-H460 lung 106% | HOP-92 NSCLC 108% | NCI-H522 lung 85% | A549/ATCC NSCLC 97.7% | 786-0 renal 97.6% | COLO 205 colon 112% | DU-145 prostate 103% | MALME-3M melanoma 99.6% | MDA-MB-231 breast 106% | RXF 393 renal 108% | SF-268 CNS 102% | SF-295 CNS 107% | SF-539 CNS 103% | UACC-257 melanoma 109%

Nc1c(-c2nc3ccccc3c(=O)[nH]2)nnn1-c1ccc(Cl)cc1
inactive: NCI-H23 lung 78.9% | NCI-H226 lung 102% | NCI-H322M lung 78.3% | HOP-62 NSCLC 57.2% | NCI-H460 lung 56.2% | HOP-92 NSCLC 101% | NCI-H522 lung 52.5% | A549/ATCC NSCLC 40.6% | 786-0 renal 82.2% | COLO 205 colon 98.6% | DU-145 prostate 77.3% | MALME-3M melanoma 83.3% | MDA-MB-231 breast 85% | RXF 393 renal 81.9% | SF-268 CNS 66.8% | SF-295 CNS 73.6% | SF-539 CNS 50.5% | UACC-257 melanoma 84.8%

Cn1nnnc1-c1ccc(N)cc1
inactive: NCI-H23 lung 88.7% | NCI-H226 lung 107% | NCI-H322M lung 92.7% | HOP-62 NSCLC 95.9% | NCI-H460 lung 105% | HOP-92 NSCLC 96.3% | NCI-H522 lung 84.2% | A549/ATCC NSCLC 95.6% | 786-0 renal 93.8% | COLO 205 colon 110% | DU-145 prostate 99% | MALME-3M melanoma 99.1% | MDA-MB-231 breast 106% | RXF 393 renal 111% | SF-268 CNS 91.7% | SF-295 CNS 98.1% | SF-539 CNS 98.8% | UACC-257 melanoma 106%

CCCCCOC(=O)c1ccc(NC(=O)CNCC(C)C)cc1
inactive: NCI-H23 lung 99.4% | NCI-H226 lung 84.7% | NCI-H322M lung 91.9% | HOP-62 NSCLC 85.1% | NCI-H460 lung 103% | HOP-92 NSCLC 53.8% | NCI-H522 lung 70.1% | A549/ATCC NSCLC 88.4% | 786-0 renal 99.9% | DU-145 prostate 102% | K-562 leukemia 88.8% | MALME-3M melanoma 107% | MDA-MB-231 breast 57.7% | RXF 393 renal 89.7% | SF-268 CNS 95.9% | SF-295 CNS 100% | SF-539 CNS 102% | UACC-257 melanoma 99.3%

O=C(Nc1ccccc1Cl)OCCN1CCOCC1
inactive: NCI-H23 lung 99.7% | NCI-H226 lung 99% | NCI-H322M lung 98.7% | HOP-62 NSCLC 106% | NCI-H460 lung 109% | HOP-92 NSCLC 85.6% | NCI-H522 lung 64.5% | A549/ATCC NSCLC 98.5% | 786-0 renal 88.7% | DU-145 prostate 109% | K-562 leukemia 90.6% | MALME-3M melanoma 114% | MDA-MB-231 breast 111% | RXF 393 renal 114% | SF-268 CNS 107% | SF-295 CNS 103% | SF-539 CNS 105% | UACC-257 melanoma 105%
